# Assay results taken from PubChem BioAssay AID2284062 (EPA ToxCast).
# Calls of active or inactive are those of the source. How the source made its calls: active means hit-call score of the fitted dose curve at least 0.9, where 1 is the maximum; inactive means score below 0.9.
# Molecular target: human CK1delta CK1 Kinase, CSNK1D (gene 1453) (UniProt P48730)
# Assay: ERF_TW_ENZ_hCSNK1D: Eurofins (ERF) Enzymatic Radiometric [10 uM ATP] Assay for human CK1delta CK1 Kinase
# Experimental: ERF_TW_ENZ_hCSNK1D is a biochemical, single-readout assay that uses extracted gene-proteins in a cell-free assay. Measurements were taken 0.5 hour after chemical dosing in a 96-well plate. See CK1delta Human CK1 Kinase Enzymatic Radiometric Assay [10 uM ATP], Panlabs.ERF_TW_ENZ_hCSNK1D is an assay component calculated from the ERF_TW_ENZ_hCSNK1D assay. It is designed to measure enzyme activity using a type of enzyme reporter as detected by scintillation counting with radiometry technology.Data from the assay component ERF_TW_ENZ_hCSNK1D was analyzed at the assay endpoint, ERF_TW_ENZ_hCSNK1D, in the positive analysis fitting direction relative to DMSO as the negative control and baseline of activity. Using a type of enzyme reporter, loss-of-signal activity can be used to understand changes in enzymatic activity as they relate to gene CSNK1D. To generalize the intended target to other relatable targets, this assay endpoint is annotated to the kinase intended target family, where the subfamily is serine/threonine kinase.
# CK1d (h) is incubated with 8 mM MOPS pH 7.0, 0.2 mM EDTA, 200 uM KRRRALS(p)VASLPGL, 10 mM MgAcetate and [gamma-33P]-ATP (specific activity and concentration as required). The reaction is initiated by the addition of the Mg/ATP mix. After incubation for 40 minutes at room temperature, the reaction is stopped by the addition of phosphoric acid to a concentration of 0.5%. […]
# human CK1delta CK1 Kinase, CSNK1D (gene 1453), sequence (P48730 whole entry, looked up): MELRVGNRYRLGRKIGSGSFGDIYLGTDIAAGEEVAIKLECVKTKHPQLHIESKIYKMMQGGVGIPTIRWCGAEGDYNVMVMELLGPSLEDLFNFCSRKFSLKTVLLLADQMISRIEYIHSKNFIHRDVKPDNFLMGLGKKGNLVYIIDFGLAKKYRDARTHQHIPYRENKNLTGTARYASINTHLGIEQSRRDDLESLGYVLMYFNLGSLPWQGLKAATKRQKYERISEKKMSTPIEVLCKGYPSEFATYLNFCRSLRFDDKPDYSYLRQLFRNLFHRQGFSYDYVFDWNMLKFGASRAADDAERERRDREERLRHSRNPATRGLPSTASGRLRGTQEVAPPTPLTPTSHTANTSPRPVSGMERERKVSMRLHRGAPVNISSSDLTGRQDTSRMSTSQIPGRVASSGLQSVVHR
row,SMILES,AC50
1,O=C(/C=C/c1ccc(O)cc1)CC(=O)/C=C/c1ccc(O)cc1,1660 nM (active)
